Compound activity as filed in PubChem.
Rab9 prom act = qHTS Assay for Rab9 Promoter Activators | Huh7 Rab9 promoter-luciferase reporter, luminescence, 24 h | AID 485297, 2010 | Potency, µM (doses to about 9.22 µM), for inactives: at the top dose activation, negative = inhibition, hits mostly activators | hit rate 2.8% among 320,000; note: % of control where 0% means no effect; nearly all actives have a fitted effect of over 60% in size
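Cells were plated at 1500 per well in reduced-serum medium with 10% FBS and left 2 h. Compound in DMSO was then added for 24 h at 37 °C. Reporter signal was read by luminescence after 10 min with luciferase detection reagent.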
NPC1 prom act = qHTS Assay for NPC1 Promoter Activators; Huh7 NPC1 promoter luciferase reporter, 24 h; Potency, µM (series often up to 9.22 µM), for inactives: top-dose activation, hits mostly activators; hit rate 2.4% among 320,000; note: % of control where 0% means no effect; nearly all actives have a fitted effect of over 60% in size
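Huh7 reporter cells (NPC1 promoter driving luciferase) are dosed with compound for 24 h at 37 °C, 5% CO2; luciferase detection reagent is then added and luminescence measured after 10 min at ambient temperature.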
SMN2 splice up = qHTS Assay for Enhancers of SMN2 Splice Variant Expression | HEK293 SMN2-luciferase splicing reporter, luminescence, 30-36 h | Potency, µM (highest dose often 46.1 µM), for inactives: at the highest dose activity change, positive = activation, hits mostly activators | hit rate 2.8% among 210,000 | AID 1458, 2008; note: % of control where 0% means no effect; nearly all actives have a fitted effect of over 55% in size
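qHTS luciferase splicing reporter: luminescence rises when SMN2 exon 7 is included in transfected HEK293 cells. Compound exposure lasted 30-36 h at 37C, with 4.5 mM final sodium butyrate as control, followed by a ONE-Glo read.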
ELG1 genotoxic = qHTS screen for small molecules that induce genotoxicity in human embryonic kidney (HEK293T) cells expressing luciferase-tagged ELG1; HEK293T ELG1-luciferase reporter, luminescence, 16 h; Potency, µM (doses to about 46 µM), for the others: top-dose activity change, positive = activation, usual class: activators; hit rate 1.3% among 330,000; AID 504466, 2011; note: % of control where 0% means no effect; nearly all actives have a fitted effect of over 60% in size
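Step 1: seed 2,000 HEK293T ELG1-luciferase cells per well. Step 2: add compound or DMSO, incubate 16 hr at 37 °C. Step 3: ONE-Glo, 30 min at room temperature, read luminescence.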
FLuc modulator = qHTS profiling assay for firefly luciferase inhibitor/activator using purifed enzyme and Km concentrations of substrates (counterscreen for miR-21 project); AID 588342, 2011; purified FLuc, Km substrates, luminescence inhibition; Potency, µM (highest dose often 57.5 µM), for the others: at the highest dose activity change, negative = inhibition, most hits filed as inhibitors; hit rate 6.9% among 360,000; Luciferin 4-monooxygenase (Photinus pyralis), P08659;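 note: plate controls were vehicle for no effect and reference inhibitor for full effect; nearly all actives have a fitted effect of over 55% in size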
Target sequence (P08659 whole entry, looked up): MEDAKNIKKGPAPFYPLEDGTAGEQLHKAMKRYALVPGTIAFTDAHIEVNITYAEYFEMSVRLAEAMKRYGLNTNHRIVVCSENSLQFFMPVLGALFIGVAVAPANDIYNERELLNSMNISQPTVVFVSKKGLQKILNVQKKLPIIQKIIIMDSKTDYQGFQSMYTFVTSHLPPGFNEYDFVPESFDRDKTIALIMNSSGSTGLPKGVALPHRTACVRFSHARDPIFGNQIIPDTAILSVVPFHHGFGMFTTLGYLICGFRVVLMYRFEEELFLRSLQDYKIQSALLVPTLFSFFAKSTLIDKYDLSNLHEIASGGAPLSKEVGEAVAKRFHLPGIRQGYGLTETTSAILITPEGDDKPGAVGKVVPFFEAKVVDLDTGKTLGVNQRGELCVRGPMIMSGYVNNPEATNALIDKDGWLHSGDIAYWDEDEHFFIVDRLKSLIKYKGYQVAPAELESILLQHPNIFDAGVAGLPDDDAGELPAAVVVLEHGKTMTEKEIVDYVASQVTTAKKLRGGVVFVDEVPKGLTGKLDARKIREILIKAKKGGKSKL
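Purified P. pyralis luciferase, 10 nM final, with Km-level 10 uM D-luciferin and 10 uM ATP in 50 mM Tris acetate pH 7.5, 10 mM Mg acetate, 0.01% Tween-20, 0.05% BSA; 6-point qHTS titration about 60 µM downward; luminescence read.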
* = called active by the depositor; u = inconclusive; x = no result shown; [ ] = remark or other dose. Hits are enriched below; roughly 7.4% of the tested compounds scored in any of these assays. Calls come from the whole dose curve; as a rule, active = well fitted curve in the direction sought with a large enough effect; inconclusive = small, poorly fitted or top-dose-only effect, or another doubt; inactive = no such curve, though single readings can be large; an effect the other way counts as inactive or inconclusive. Potency is the fitted concentration of half-maximal effect.

SMILES	Rab9 prom act	NPC1 prom act	SMN2 splice up	ELG1 genotoxic	FLuc modulator
Fc1ccc(-n2nnc(-c3cnc4ccccc4c3)n2)cc1	0.1µM*	u	x	0.231µM*	0.135µM*
NC(=O)c1c(NC(=O)c2cccnc2Cl)sc2c1CCCC2	-0.2%	-1.5%	3.2%	8.3%	19µM*
COc1ccc(CNC(=O)c2ccc(N3CCOCC3)c([N+](=O)[O-])c2)cc1	4.9%	-1.3%	-14.2%	1.1%	-3.7%
CCOC(=O)c1c(NC(=O)c2nc(SC)ncc2Cl)sc(C)c1C	x	x	0.3%	x	-1.4%
Cc1ccc(NC(=O)c2cnc3ccccc3n2)cc1C	0.501µM*	0.199µM*	x	u	2.39µM*
COc1cccc(CNC(=O)c2ccccc2SCC(=O)N2CCCC2)c1	-0.2%	-1.9%	x	1.0%	-22.1%
O=C(O)c1cccc(COc2ccccc2Cl)c1	0.891µM*	u	0.0316µM*	x	0.151µM*
COc1cc(OC)c2c(=O)cc(-c3cccnc3)oc2c1	0.9%	-3.4%	x	u	u
N/C(=N\OC(=O)c1cccs1)c1ccccc1	u	u	u	u	0.675µM*
O=C(c1ccccc1-c1nc(-c2ccccc2Cl)no1)N1CCOCC1	1.3%	0.4%	x	2.5%	2.5%
O=S(=O)(c1ccc2c(c1)OCCO2)N1CCN(c2nc3ccccc3s2)CC1	0.3%	-4.6%	-25.8%	-5.3%	0.5%
CN(C)/C=C/C(=O)c1ccc(-n2cccc2)cc1	2.82µM*	3.55µM*	12.6µM*	u	10.7µM*
CCc1nnc(NC(=O)CC(=O)Nc2ccccc2C(=O)O)s1	u	17.5%	-10.9%	1.2%	15.1µM*
COc1ccccc1/C=C/C=N/n1c(-c2ccc(C)cc2)n[nH]c1=S	-4.0%	-0.3%	-13.8%	-1.3%	u
O=C(COc1ccc(Cl)cc1Cl)Nc1ccc(C(=O)Nc2ccccc2C(=O)O)cc1	5.8%	7.2%	x	-17.3%	-15.0%
O=Cc1ccc(OCc2ccc3ccccc3c2)cc1	u	14.8%	x	u	5.36µM*
Cc1ccc(CSc2nnc(NC(=O)C3=COCCO3)s2)cc1	2.7%	10.3%	x	9.3%	26.9µM*
COc1cccc(OC)c1C(=O)Nc1nc2c(s1)CCc1ccccc1-2	x	x	11.5%	x	-0.7%
Cn1c(CNc2ccccc2O)nc2ccccc21	-5.4%	11.5%	15.3%	8.1%	u
O=C1C(C=NCc2ccco2)=C(O)c2ccccc21	27.5%	21.0%	u	5.17µM*	6.75µM*
CC(NC(=O)CN1C(=O)NC2(CCCCCC2)C1=O)c1ccccc1 (stereo not given)	-3.4%	0.6%	x	3.2%	x
COc1ccc2c(c1OC)C(=O)N(c1ccccn1)C2	2.24µM*	3.16µM*	11.2µM*	9.2µM*	10.7µM*
COc1ccc(-c2cnnc(N/N=C/c3ccc(C)o3)n2)cc1	-3.3%	-5.6%	-3.4%	14.6%	-2.7%
Cc1ccc(-c2cc(-c3nnc(SCC(=O)NC(C)C(C)C)n3N)c3ccccc3n2)cc1 (stereo not given)	-0.3%	0.1%	-3.5%	0.1%	8.49µM*
COc1ccc(NC(=O)c2cc(-c3ccc4c(c3)OCO4)on2)cc1	-2.0%	-1.3%	x	2.8%	-8.0%
SMILES	Rab9 prom act	NPC1 prom act	SMN2 splice up	ELG1 genotoxic	FLuc modulator
Clc1nnc(NN=C2CCCC2)c2ccccc12	1.3%	-5.5%	-9.4%	1.9%	u
O=C(CCC(=O)Nc1nnc(C2CCCCC2)s1)NCc1ccc(F)cc1	-1.8%	-2.7%	x	-0.1%	1.4%
Fc1cccc2sc(Nc3nc4cc5c(cc4s3)OCCO5)nc12	0.708µM*	3.98µM*	u	1.16µM*	1.2µM*
CCOCC(=O)Nc1c(C(=O)Nc2ccc3c(c2)OCCO3)oc2ccccc12	0.708µM*	1.41µM*	2.82µM*	u	-15.4%
Cc1ccc(OCC(=O)NCC(=O)Nc2ccc(F)cc2)c([N+](=O)[O-])n1	1.2%	-3.7%	0.3%	-2.8%	6.0%
COc1ccc(C2=C/C(=C\c3ccc(OC(C)=O)cc3)C(=O)O2)cc1	-3.5%	0.9%	12.8%	6.3%	-8.5%
CCOc1ccc(C2C=C(c3ccccc3)Nc3nnnn32)cc1 (stereo not given)	1.58µM*	2.82µM*	13.7%	u	-0.3%
COc1ccccc1/C=C/C(=O)OCC(=O)N1CCN(S(=O)(=O)c2ccc(C)cc2C)CC1	-2.4%	0.1%	x	-1.7%	0.5%
O=C(/C=C/c1ccccc1)N1CCC[C@H]1CO	0.3%	-1.1%	-7.6%	3.9%	-21.5%
COc1cccc(/C=C/C(=O)Nc2cccc(C(C)=O)c2)c1OC	2.82µM*	3.16µM*	17.8µM*	1.6%	3.01µM*
COc1ccc(CCn2nnnc2C2(c3ccc(C)cc3)CC2)cc1	-11.2%[46.1 µM]	-1.9%[46.1 µM]	x	x	x
O=C(Nc1c2c(nn1-c1ccc(Cl)cc1)CS(=O)(=O)C2)c1ccccc1	-2.6%	-9.5%	x	0.3%	3.6%
Cc1cccc(C)c1OCc1cc(=O)n2c3c(sc2n1)CCCC3	x	x	-1.6%	x	-20.7%
CC(C)CC(=O)Nc1ccc(-c2nnn(CC(=O)NCc3ccco3)n2)cc1	u	u	u	u	10.7µM*
O=C(Nc1ccc2oc(-c3cccnc3)nc2c1)c1ccccc1F	x	x	5.2%	x	u
COc1ccc(-c2csc(Nc3ccccc3)n2)cc1	1µM*	2.24µM*	3.98µM*	2.06µM*	3.01µM*
CCc1c(C)nc(SCC(=O)c2cccs2)c(C#N)c1C	u	3.16µM*	15.8µM*	9.2µM*	2.69µM*
COc1ccccc1NC(CC(=O)c1ccccc1)C(=O)OCC(=O)c1ccc(F)cc1 (stereo not given)	13.3%	15.9%	5.62µM*	1.64µM*	1.69µM*
Cc1nn(CC(=O)N2CCN(S(=O)(=O)c3ccccc3)CC2)c(C)c1[N+](=O)[O-]	0.7%	0.6%	x	0.8%	x
CCc1ccc(/C=C2\SC(=S)N(CCC(=O)NCCCN3CCOCC3)C2=O)cc1	-14.0%	15.4%	x	8.8%	6.75µM*
COc1cc(Nc2ccccn2)cc(C(=O)Nc2cccc(C(F)(F)F)c2)c1	-10.4%	1.8%	x	-12.8%	u
CC(=O)Nc1ccc(S(=O)(=O)N2CCc3nc(-c4ccccc4)c4c(c3C2)CO[C@@H](C)C4)cc1	x	x	-1.4%[9.22 µM]	x	x
CCOC(=O)C1CCCN(C(=O)C(=O)c2cn(CC(=O)N3CCOCC3)c3ccccc23)C1 (stereo not given)	1.9%	1.4%	x	4.1%	0.5%
O=C(CCCCCCC(=O)NCc1ccccc1)NCc1ccccc1	-0.1%	0.7%	x	-3.4%	3.0%
CC1CCC(NC(=O)c2ccc3c(c2)N(Cc2ccccc2F)C(=O)c2ccccc2S3(=O)=O)CC1 (stereo not given)	x	x	11.3%	x	5.5%
CSc1ccc(/C=C/C(=O)c2ccc(O)cc2)cc1	u	23.9%	-3.0%	u	3.01µM*
O=C(O/N=C1\CCS(=O)(=O)c2sccc21)c1ccccc1	0.2%	-5.5%	-10.9%	1.6%	2.69µM*
